# Calls of active or inactive are those of the source. Unless noted, the rule behind the calls is not given here.
# Assays:
# [1] = anti-His antibody binders, primary screen, artefact control for SMM control protein annotation, biochemical, small-molecule microarray, 635 nm fluorescence (AID 1128); conditions: anti-His Alexa647 antibody binding, higher = more signal;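 note: score merges feature fluorescence with signal-to-noise for each printed compound spot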
# [2] = tested on: Human papillomavirus type 1a E7 protein (residues 1-88); assay: HPV1a E7 small-molecule binders, primary screen, biochemical, small-molecule microarray, residues 1-88, 635 nm (AID 1129); conditions: small-molecule microarray binding, fluorescence 635 nm; higher = more signal
# [3] = target: Focal adhesion kinase 1 (Homo sapiens) (UniProt Q05397); assay: small-molecule microarray binders of FAK, primary screen, biochemical, 635/667 nm fluorescence, BSA, DTT (AID 1130); conditions: PTK2 binding, 635 nm fluorescence, higher = more signal;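 note: composite of spot emission at 667 nm and signal to noise over triplicate slides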
# Focal adhesion kinase 1 (Homo sapiens), sequence (Q05397 whole entry, looked up): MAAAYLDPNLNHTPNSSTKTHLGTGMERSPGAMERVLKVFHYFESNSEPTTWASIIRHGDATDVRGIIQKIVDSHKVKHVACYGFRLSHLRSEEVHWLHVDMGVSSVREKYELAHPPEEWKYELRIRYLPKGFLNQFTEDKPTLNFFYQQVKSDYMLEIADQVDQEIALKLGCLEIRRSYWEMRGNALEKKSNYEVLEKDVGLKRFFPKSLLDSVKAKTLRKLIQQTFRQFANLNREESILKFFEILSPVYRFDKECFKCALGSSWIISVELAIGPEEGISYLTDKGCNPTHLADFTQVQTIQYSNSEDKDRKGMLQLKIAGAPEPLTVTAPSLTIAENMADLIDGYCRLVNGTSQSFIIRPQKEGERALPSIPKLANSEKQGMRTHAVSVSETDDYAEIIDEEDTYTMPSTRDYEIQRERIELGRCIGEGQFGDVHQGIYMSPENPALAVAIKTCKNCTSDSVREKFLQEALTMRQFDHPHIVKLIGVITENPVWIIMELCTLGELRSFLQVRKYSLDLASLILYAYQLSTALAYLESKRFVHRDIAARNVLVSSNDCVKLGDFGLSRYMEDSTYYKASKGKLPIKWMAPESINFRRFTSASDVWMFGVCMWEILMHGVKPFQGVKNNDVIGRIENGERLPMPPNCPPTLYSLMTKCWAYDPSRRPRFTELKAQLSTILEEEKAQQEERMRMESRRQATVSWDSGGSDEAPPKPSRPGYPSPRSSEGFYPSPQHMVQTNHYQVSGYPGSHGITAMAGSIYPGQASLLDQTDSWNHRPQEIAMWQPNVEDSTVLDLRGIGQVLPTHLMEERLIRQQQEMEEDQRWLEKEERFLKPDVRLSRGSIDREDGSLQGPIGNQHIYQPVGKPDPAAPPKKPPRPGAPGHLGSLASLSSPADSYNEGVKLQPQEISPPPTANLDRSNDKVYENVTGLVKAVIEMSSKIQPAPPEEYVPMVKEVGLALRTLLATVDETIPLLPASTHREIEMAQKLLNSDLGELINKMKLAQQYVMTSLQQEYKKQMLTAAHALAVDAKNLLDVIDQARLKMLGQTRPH
# [4] = tested on: Fibrinogen (Alexa647-labelled); assay: fibrinogen binders on compound microarrays, profiling panel, artefact control for SMM control-protein annotation, biochemical, small-molecule microarray, 635/667 nm fluorescence (AID 1131); conditions: fibrinogen-A647 binding fluorescence, higher = more signal;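 note: z-score merges 667 nm fluorescence with per-spot signal-to-noise over triplicate slides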
# [5] = target: Follistatin (Homo sapiens) (UniProt P19883); assay: follistatin binders on small-molecule microarrays, primary screen, biochemical, small-molecule microarray, 635/667 nm fluorescence (AID 1132); conditions: FST binding, 635 nm fluorescence, higher = more signal
# Follistatin (Homo sapiens), sequence (P19883 whole entry, looked up): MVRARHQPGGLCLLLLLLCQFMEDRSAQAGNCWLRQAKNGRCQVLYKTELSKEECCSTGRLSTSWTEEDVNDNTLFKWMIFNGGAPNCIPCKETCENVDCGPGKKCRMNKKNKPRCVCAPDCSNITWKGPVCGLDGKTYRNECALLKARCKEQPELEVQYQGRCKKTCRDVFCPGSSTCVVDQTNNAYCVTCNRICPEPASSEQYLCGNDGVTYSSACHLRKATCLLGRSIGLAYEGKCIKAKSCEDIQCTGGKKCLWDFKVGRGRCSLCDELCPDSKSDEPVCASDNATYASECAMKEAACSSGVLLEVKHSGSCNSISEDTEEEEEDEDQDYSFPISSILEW
# [6] = target: Fibroblast growth factor 2 (Homo sapiens) (UniProt P09038); assay: FGF2 binders on small-molecule microarrays, primary screen, biochemical, small-molecule microarray, 635/667 nm fluorescence (AID 1133); conditions: small-molecule microarray binding, FGF2, fluorescence 635/667; higher = more signal
# Fibroblast growth factor 2 (Homo sapiens), sequence (P09038 whole entry, looked up): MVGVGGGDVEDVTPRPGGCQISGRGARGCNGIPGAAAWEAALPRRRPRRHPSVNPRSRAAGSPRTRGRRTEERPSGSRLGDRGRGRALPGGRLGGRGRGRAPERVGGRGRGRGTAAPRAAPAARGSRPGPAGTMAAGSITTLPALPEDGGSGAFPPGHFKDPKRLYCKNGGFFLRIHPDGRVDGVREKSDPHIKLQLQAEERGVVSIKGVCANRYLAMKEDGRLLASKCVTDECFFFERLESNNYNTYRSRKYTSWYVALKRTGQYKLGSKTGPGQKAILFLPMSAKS
# [7] = mitochondrial membrane potential change in A549 cells, profiling panel, cell-based, JC-1 fluorescence, basal, 24 h, 100 nL (AID 1138); conditions: higher = more signal;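 note: A549 lung adenocarcinoma cells under basal conditions with no added stimulus; test concentration not given here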
# [8] = tested on: Lefty1; assay: Lefty1 binders on small-molecule microarrays, primary screen, biochemical, small-molecule microarray, 635/667 nm fluorescence (AID 1139); conditions: small-molecule microarray binding, fluorescence 635/667; higher = more signal
# [9] = tested on: wheat germ agglutinin (Triticum aestivum), Alexa647-labelled; assay: wheat germ agglutinin binders on compound microarrays, profiling panel, artefact control for SMM control-protein annotation, biochemical, small-molecule microarray, 635/667 nm fluorescence (AID 1140); conditions: WGA-A647 binding, 635 nm fluorescence, higher = more signal;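 note: score merges 667 nm feature emission with signal to noise over triplicate slides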
# [10] = target: Luciferin 4-monooxygenase (Photinus pyralis) (UniProt P08659); assay: firefly luciferase enzyme inhibitors, primary screen, biochemical, luminescence, purified enzyme, 2006 set (AID 1141); conditions: SteadyGlo luminescence, 30 min, higher = more signal, called active from +8 up or from −8 down;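 note: cell-free assay with purified firefly luciferase at 100 ng per well in PBS; test concentration not given here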
# Luciferin 4-monooxygenase (Photinus pyralis), sequence (P08659 whole entry, looked up): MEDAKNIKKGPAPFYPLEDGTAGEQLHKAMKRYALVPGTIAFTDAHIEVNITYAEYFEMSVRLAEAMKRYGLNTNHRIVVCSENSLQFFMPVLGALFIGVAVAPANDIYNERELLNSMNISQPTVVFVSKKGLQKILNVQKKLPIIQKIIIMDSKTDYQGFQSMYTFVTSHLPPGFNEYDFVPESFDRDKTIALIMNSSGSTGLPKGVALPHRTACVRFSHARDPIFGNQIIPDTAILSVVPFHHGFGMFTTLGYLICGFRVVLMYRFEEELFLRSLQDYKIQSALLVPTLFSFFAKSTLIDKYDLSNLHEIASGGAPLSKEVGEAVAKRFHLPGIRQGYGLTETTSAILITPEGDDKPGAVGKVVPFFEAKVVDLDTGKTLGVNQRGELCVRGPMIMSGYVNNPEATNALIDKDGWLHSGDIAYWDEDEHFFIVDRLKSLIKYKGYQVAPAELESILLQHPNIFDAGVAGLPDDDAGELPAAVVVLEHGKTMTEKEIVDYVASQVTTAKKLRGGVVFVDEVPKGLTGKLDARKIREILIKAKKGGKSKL
# [11] = tested on: Wnt5a (protein binding on small-molecule microarray); assay: Wnt5a binders on small-molecule microarray, primary screen, biophysical, 635/667 nm fluorescence (AID 1142); conditions: 635 nm fluorescence, higher = more signal;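 note: fluorescence read at 667 nm with signal to noise per printed feature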
# [12] = cell viability in Huh7 cells, primary screen, cytotoxicity control for HCV replication inhibitor project, CellTiter-Glo luminescence, basal, 48 h (AID 1143); conditions: Huh7 HCV replicon, higher = more signal, called active from +8 up or from −8 down;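 note: Huh7 hepatoma cells carrying a hepatitis C replication reporter with no stimulus; test concentration not given here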
# [13] = P. aeruginosa biofilm formation inhibitors, primary screen, PAO1 strain, BacTiter-Glo luminescence, LB-PBS (AID 1144); conditions: 12 h, higher = more signal
# [14] = CREB reporter modulators without forskolin, primary screen, cell-based, PC12, CRE-LacZ reporter, unstimulated (AID 1145); conditions: no forskolin, luminescence, 4.5 h, higher = more signal, called active from +8 up or from −8 down
# [15] = CREB reporter modulators under forskolin, primary screen, cell-based, PC12, CRE-LacZ reporter, forskolin-stimulated (AID 1146); conditions: luminescence, 4.5 h, higher = more signal, called active from +8 up or from −8 down;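 note: PC12 cells with 6xCRE LacZ reporter stimulated by forskolin 10 µM; beta-galactosidase reporter signal reflecting CREB driven transcription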
# [16] = target: Streptavidin (Streptomyces avidinii) (UniProt P22629); assay: streptavidin binders on small-molecule microarray, primary screen, artefact control for SMM compound annotation, biophysical, 635/667 nm fluorescence (AID 1147); conditions: streptavidin binding, higher = more signal;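 note: signal reflects streptavidin binding to arrayed compounds as a control protein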
# Streptavidin (Streptomyces avidinii), sequence (P22629 whole entry, looked up): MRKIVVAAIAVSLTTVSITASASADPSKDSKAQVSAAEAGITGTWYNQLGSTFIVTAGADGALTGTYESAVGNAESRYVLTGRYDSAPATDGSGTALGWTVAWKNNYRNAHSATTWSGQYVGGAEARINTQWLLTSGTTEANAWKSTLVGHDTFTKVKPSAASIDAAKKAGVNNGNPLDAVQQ
# [17] = small-molecule binders of probe aInhba, primary screen, biochemical, small-molecule microarray, 635/667 nm fluorescence (AID 1148); conditions: higher = more signal;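 note: score merges 667nm spot fluorescence with signal-to-noise for antibody binding to printed compounds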
# [18] = target: Torsin-1A (Homo sapiens) (UniProt O14656); assay: torsin A binders from cell lysate, primary screen, small-molecule microarray, wild-type, 635/667 nm (AID 1149); conditions: COS7 hTOR1A-WT lysate, 635 nm fluorescence, higher = more signal
# Torsin-1A (Homo sapiens), sequence (O14656 whole entry, looked up): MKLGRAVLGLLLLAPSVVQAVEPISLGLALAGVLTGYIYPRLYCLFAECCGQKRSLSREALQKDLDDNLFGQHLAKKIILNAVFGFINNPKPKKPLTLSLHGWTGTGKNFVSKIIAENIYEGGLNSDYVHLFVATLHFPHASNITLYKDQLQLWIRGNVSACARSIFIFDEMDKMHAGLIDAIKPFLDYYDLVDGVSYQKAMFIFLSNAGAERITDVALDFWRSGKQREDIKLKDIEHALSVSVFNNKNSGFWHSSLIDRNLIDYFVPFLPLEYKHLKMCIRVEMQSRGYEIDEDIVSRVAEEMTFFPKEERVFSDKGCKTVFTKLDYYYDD
# [19] = target: Torsin-1A (Homo sapiens) (UniProt O14656); assay: small-molecule binders of mutant TOR1A in lysate, primary screen, cell lysate, small-molecule microarray, COS7 lysate, 635/667 nm fluorescence (AID 1150); conditions: COS7 hTOR1A mutant lysate, 635 nm fluorescence, higher = more signal;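 note: score pools 667 nm emission and signal to noise measuring lysate protein binding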
# [20] = tested on: Sonic hedgehog protein (Shh); assay: small-molecule binders of Shh protein, primary screen, biochemical, small-molecule microarray, 635/667 nm fluorescence (AID 1151); conditions: small-molecule microarray binding, 635 nm fluorescence; higher = more signal;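 note: Shh protein binding to compounds spotted on small-molecule microarray slides; score combines spot fluorescence intensity with signal-to-noise across triplicate slides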
SMILES,composite z-score [1],composite z-score [2],composite z-score [3],composite z-score [4],composite z-score [5],composite z-score [6],z-score [7],composite z-score [8],composite z-score [9],z-score [10],composite z-score [11],z-score [12],z-score [13],z-score [14],z-score [15],composite z-score [16],composite z-score [17],composite z-score [18],composite z-score [19],composite z-score [20]
O=C1N(CCS(=O)(=O)c2ccccc2)c2ccccc2[C@@H]2OC(c3ccc(OCCCO)cc3)=N[C@]12CCS(=O)(=O)c1ccccc1,0.7,1.2,0.575,0.922,1.38,1.5,-1.59,0.553,0.465,-3.78 (inactive),0.277,-1.35 (inactive),0.647 (inactive),2.41 (inactive),0.103 (inactive),1.12,0.103,0.741,1.43,1.3
COCCOC(=O)N1C(=O)[C@@]2(c3cc(C#Cc4ccc(OC)cc4)ccc31)[C@H](c1ccc(OCCO)cc1)N1[C@H](c3ccccc3)[C@H](c3ccccc3)OC(=O)[C@H]1[C@@H]2C(=O)N1CCCCCCC1,-0.252,1.2,1.4,0.636,1.36,1.24,-0.625,1.36,1.01,-2.14 (inactive),0.713,-3.28 (inactive),-1.44 (inactive),0.891 (inactive),-0.498 (inactive),2.42,1.65,0.666,1.71,2.02
COCCCNC(=O)[C@@H]1c2ccccc2C(=O)N(C2CCCCC2)[C@H]1c1ccc(CO)cc1,3.06,-0.668,0.183,-0.927,-0.388,-0.658,0.705,-1.19,-0.365,-0.0838 (inactive),-0.384,-4.86 (inactive),-0.303 (inactive),-0.385 (inactive),0.656 (inactive),-0.59,-0.0963,0.691,-1.51,-0.759
CCOC(=O)C1=CC[C@@H](c2ccccc2)N(S(=O)(=O)c2ccc(C)cc2)[C@H]1C#N,0.806,1.2,0.721,0.986,-0.33,-0.162,-0.604,-0.565,0.517,-0.227 (inactive),0.114,-1.82 (inactive),0.184 (inactive),-0.48 (inactive),3.56 (inactive),0.93,0.134,0.0439,0.189,-0.707
COC(=O)c1ccc([C@H](NC(=O)c2ccccc2)[C@]2(C)C[C@H]2C2CCCCC2)cc1,0.494,1.18,0.591,0.707,0.412,-0.639,0.85,-0.41,1.21,1.51 (inactive),0.0477,-1.78 (inactive),-0.718 (inactive),0.394 (inactive),1.28 (inactive),1.08,0.166,-0.435,0.266,-0.999
C=CCNC(=O)[C@H]1[C@@H]2C(=O)O[C@@H](c3ccccc3)[C@@H](c3ccccc3)N2[C@@H](c2ccccc2OCCO)[C@]12C(=O)N(C(=O)OCCOC)c1ccccc12,1.23,1.22,0.706,0.887,0.465,0.849,-0.276,0.583,1.07,0.206 (inactive),0.307,-4.39 (inactive),0.369 (inactive),-0.195 (inactive),6.34 (inactive),0.618,-0.358,-0.025,0.664,1.14
COCCOC(=O)N1C(=O)[C@@]2(c3cc(C#CC4(O)CCCCCC4)ccc31)[C@H](C(=O)N1CCc3cc(OC)c(OC)cc3C1)[C@H]1C(=O)O[C@H](c3ccccc3)[C@H](c3ccccc3)N1[C@@H]2c1ccc(O)cc1,2.17,1.23,0.427,0.853,1.26,1.1,-0.791,0.594,0.972,-0.604 (inactive),0.869,-1.83 (inactive),0.0231 (inactive),1.68 (inactive),8.06 (active),0.398,0.306,1.25,0.538,0.774
COC(=O)[C@@]1(Cc2ccccc2CN=[N+]=[N-])COC(c2ccc(OCCCO)cc2)=N1,-0.322,-0.493,-0.161,-2.41,-1.88,-1.18,-0.408,-1.65,0.0216,-1.88 (inactive),-1.09,-3.56 (inactive),-0.0995 (inactive),1.19 (inactive),-0.244 (inactive),-1.25,-0.203,-3.23,-2.37,-1.15
COC(=O)[C@@]1(CCS(=O)(=O)c2ccccc2)N=C(c2ccc(OCCCO)cc2)O[C@H]1c1ccccc1N=[N+]=[N-],1.65,1.21,0.621,0.757,0.993,0.89,0.797,0.162,0.647,-1.93 (inactive),0.0174,-3.08 (inactive),-0.16 (inactive),0.377 (inactive),-0.112 (inactive),0.586,0.0519,1.83,1.04,1.2
C=C(/C(=C/C[C@H](OC(=O)c1ccncc1)c1ccccc1OCCO)c1cc(C(=O)OC)ccc1OC)C(C)C,0.32,1.08,-0.145,0.314,1.07,1.39,-0.032,0.67,0.351,-0.538 (inactive),0.913,-1.5 (inactive),-0.439 (inactive),6.99 (inactive),0.644 (inactive),-0.0945,-0.0375,0.712,0.441,1.74

# Source: PubChem BioAssay
